Laboratory results published in PubChem BioAssay (Tox21).
Records with an inconclusive call do not appear. Active and inactive are the calls of the source. Unless noted, calls come from the whole dose curve; as a rule, active = well fitted curve in the direction sought with a large enough effect in the repeat runs; inconclusive = weak or mixed curves; inactive = no such curve, though single readings can be large; an effect the other way counts as inactive or inconclusive.

Experiments:
[1] = qHTS assay to identify aromatase inhibitors - cell viability counter screen (AID 743084);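 note: cells stimulated with testosterone during compound exposure; nearly all actives have a fitted effect of over 55% in size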
[2] = biological target: Aryl hydrocarbon receptor (Homo sapiens) (UniProt P35869); assay: qHTS assay to identify small molecule that activate the aryl hydrocarbon receptor (AhR) signaling pathway (AID 743085); note: nearly all actives have a fitted effect of over 15% in size; note: potency is the fitted concentration of half-maximal effect;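 for activation: HG2L7.5c1 human HepG2 liver cells with stably integrated DRE-driven firefly reporter; series mostly up to about 70 µM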
Outline: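 Stably transfected human liver carcinoma cells (HG2L7.5c1; 20 DRE-firefly luciferase) were incubated 5 h, dosed, and kept 24 h at 37C. Agonism was scored from increased luciferase luminescence.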

[3] = qHTS assay to identify small molecule that activate the aryl hydrocarbon receptor (AhR) signaling pathway - cell viability counter screen (AID 743086);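 note: HepG2 liver cells carrying the AhR DRE luciferase reporter; series mostly up to about 70 µM; nearly all actives have a fitted effect of over 45% in size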
Outline: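 HepG2-AhR-luc (HG2L7.5c1) cells, 4000/well, were preincubated 5 h at 37C, exposed to compound in qHTS format for 24 hr at 37C, then given CellTiter-Fluor for 30 min; viability was read as fluorescence in the reporter wells.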

[4] = biological target: Peroxisome proliferator-activated receptor gamma (Homo sapiens) (UniProt P37231); assay: qHTS assay to identify small molecule agonists of the peroxisome proliferator-activated receptor gamma (PPARg) signaling pathway (AID 743094; active = well fitted activation curve with a large enough effect in the signal ratio in the repeat runs, not every such curve was filed as active; the % refers to the signal ratio)
Outline: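 Reporter activation was scored by fluorescence of cleaved LiveBLAzer B/G substrate (1 h, room temperature) in PPARg-bla HEK293H cells previously treated 17 h at 37C with DMSO-dissolved compounds.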

[5] = qHTS assay to identify small molecule antagonists of the peroxisome proliferator-activated receptor gamma (PPARg) signaling pathway - cell viability counter screen (AID 743194); note: nearly all actives have a fitted effect of over 55% in size
Outline: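 PPARg-UAS-bla HEK293H cells were plated, rested 5 h at 37 C, then treated with compounds plus rosiglitazone (50 nM final) for 17 h at 37 C; viability was then read by CellTiter-Glo luminescence after 30 min at room temperature.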

[6] = qHTS assay for small molecule agonists of the antioxidant response element (ARE) signaling pathway (AID 743202; active = well fitted activation curve with a large enough effect in the signal ratio in the repeat runs, not every such curve was filed as active; the % refers to the signal ratio)
Outline: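 Following a 16 h, 37 C exposure of reporter HepG2 cells (ARE-driven beta-lactamase, 2,000 cells/well) to compounds, FRET substrate was applied for 2 h at room temperature and fluorescence intensity recorded.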

[7] = qHTS assay for small molecule agonists of the antioxidant response element (ARE) signaling pathway - cell viability counter screen (AID 743203; calls by dose curve; note: nearly all actives have a fitted effect of over 55% in size)
Outline: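 Viability counter screen: stably transfected ARE-bla HepG2 line, 16 hrs compound exposure at 37C/5% CO2, ATP-based CellTiter-Glo luminescence measured in the reporter wells.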

[8] = qHTS assay for small molecule activators of the heat shock response signaling pathway - cell viability counter screen (AID 743209); note: nearly all actives have a fitted effect of over 50% in size
Outline: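 Viability of HSE-bla HeLa cells is measured with CellTiter-Glo in the wells already used for the reporter read. Compound exposure lasts 5 h at 37 C, and luminescence is read after 30 min at room temperature.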

[9] = qHTS assay for small molecule activators of the heat shock response signaling pathway (AID 743210; active = well fitted activation curve with a large enough effect in the signal ratio in the repeat runs, with a control signal flat, not every such curve was filed as active; the % refers to the signal ratio; note: series mostly up to about 63 µM)
Outline: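 Heat shock element–beta-lactamase HeLa reporter cells; qHTS with compounds for 5 h at 37 C; detection by FRET substrate fluorescence after 2.5 h at RT.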

[10] = qHTS assay to identify small molecule agonists of the peroxisome proliferator-activated receptor delta (PPARd) signaling pathway - cell viability counter screen (AID 743211); note: nearly all actives have a fitted effect of over 55% in size
Outline: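 In the same wells used for beta-lactamase reporter measurement, cytotoxicity is scored by CellTiter-Glo. HEK293H PPARd-bla cells receive compound for 17 h at 37C following a 5 h settling period.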

[11] = qHTS assay to identify small molecule antagonists of the peroxisome proliferator-activated receptor delta (PPARd) signaling pathway - cell viability counter screen (AID 743213); note: nearly all actives have a fitted effect of over 50% in size
Outline: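 Agonist-stimulated (L165041, 300 nM final) HEK293H PPARd UAS-bla cells are exposed to compounds for 17 h at 37 C, and ATP-based luminescence (CellTiter-Glo) from the same wells reports cytotoxicity.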

[12] = qHTS assay to identify small molecule agonists of the farnesoid-X-receptor (FXR) signaling pathway - cell viability counter screen (AID 743218); note: nearly all actives have a fitted effect of over 45% in size
Outline: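 Viability of FXR-bla HEK 293T cells is measured by ATP-based CellTiter-Glo luminescence following 16 h compound treatment at 37 C and a prior 2 h room-temperature beta-lactamase substrate step.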

[13] = qHTS assay to identify small molecule antagonists of the farnesoid-X-receptor (FXR) signaling pathway - cell viability counter screen (AID 743221; active = well fitted cell-killing curve with a large enough effect in the repeat runs, not every such curve was filed as active; note: nearly all actives have a fitted effect of over 50% in size)
Outline: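 Here viability was scored by luminescence after CellTiter-Glo addition to wells already read for beta-lactamase. Prior treatment: compound plus CDCA (50 uM final), 16 h, 37 C, HEK 293T FXR-bla cells.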

[14] = biological target: Vitamin D3 receptor (Homo sapiens) (UniProt P11473); assay: qHTS assay to identify small molecule agonists of the vitamin D receptor (VDR) signaling pathway (AID 743222; calls by dose curve)
Outline: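 Fluorescence from cleaved LiveBLAzer B/G FRET substrate served as readout. VDR-bla cells had been treated 16 h at 37C with test compounds in DMSO, following a 4 h settling period, and substrate was loaded for 2 h at RT.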

[15] = biological target: Peroxisome proliferator-activated receptor gamma (Homo sapiens) (UniProt P37231); assay: qHTS assay to identify small molecule antagonists of the peroxisome proliferator-activated receptor gamma (PPARg) signaling pathway (AID 743191; calls by dose curve; note: series mostly up to about 63 µM; nearly all actives have a fitted effect of over 30% in size)
Outline: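 GeneBLAzer PPARg UAS-bla HEK293H cells carrying a UAS-driven beta-lactamase reporter were plated at 3000 cells/well, preincubated 5 h at 37C, then given compound for 17 h at 37C; LiveBLAzer B/G FRET substrate was read after 1 h at room temperature.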

[16] = biological target: Peroxisome proliferator-activated receptor delta (Homo sapiens) (UniProt Q03181); assay: qHTS assay to identify small molecule agonists of the peroxisome proliferator-activated receptor delta (PPARd) signaling pathway (AID 743212; calls by dose curve)
Outline: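 Beta-lactamase reporter read by fluorescence (LiveBLAzer B/G FRET, 2 h, room temperature). Test agents, in DMSO, incubated at 37 C with PPARd-bla HEK293H cells.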

[17] = biological target: Peroxisome proliferator-activated receptor delta (Homo sapiens) (UniProt Q03181); assay: qHTS assay to identify small molecule antagonists of the peroxisome proliferator-activated receptor delta (PPARd) signaling pathway (AID 743215; active = well fitted inhibition curve with a large enough effect in the signal ratio in the repeat runs, not every such curve was filed as active; the % refers to the signal ratio; note: series mostly up to about 62 µM)
Outline: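 Plated HEK293H PPARd-bla cells rested 5 h at 37 C and 5% CO2. Compound, then agonist L165041 at 300 nM final, was added; 17 h at 37 C followed. Substrate loading, 2 h room temperature, fluorescence measured.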

[18] = biological target: Bile acid receptor (Homo sapiens) (UniProt Q96RI1); assay: qHTS assay to identify small molecule agonists of the farnesoid-X-receptor (FXR) signaling pathway (AID 743220; active = well fitted activation curve with a large enough effect in the signal ratio in the repeat runs, not every such curve was filed as active; the % refers to the signal ratio)
Outline: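 FXR-UAS-bla HEK 293T cells carrying a UAS-driven beta-lactamase reporter were plated for 5 h at 37C/5% CO2, then exposed to DMSO-dissolved Tox21 10K compounds for 16 h at 37C. A LiveBLAzer B/G FRET substrate was loaded for 2 h at room temperature before fluorescence reading.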

[19] = biological target: Vitamin D3 receptor (Homo sapiens) (UniProt P11473); assay: qHTS assay to identify small molecule antagonists of the vitamin D receptor (VDR) signaling pathway (AID 743223; active = well fitted inhibition curve with a large enough effect in the signal ratio in the repeat runs, not every such curve was filed as active; the % refers to the signal ratio)
Outline: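 Inhibition of agonist-driven VDR signalling is scored in VDR-bla cells: 3 nM final 1alpha,25-dihydroxyvitamin D3 plus compound, 16 h at 37C, then beta-lactamase detection by FRET substrate fluorescence after 2 h.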

[20] = biological target: Bile acid receptor (Homo sapiens) (UniProt Q96RI1); assay: qHTS assay to identify small molecule antagonists of the farnesoid-X-receptor (FXR) signaling pathway (AID 743217; active = well fitted inhibition curve with a large enough effect in the signal ratio in the repeat runs, not every such curve was filed as active; the % refers to the signal ratio)
Outline: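 Screen of the Tox21 10K library in quantitative HTS format using FXR-UAS-bla HEK 293T reporter cells. Agonist chenodeoxycholic acid, 50 uM final, added with compounds; 16 h incubation at 37 °C; beta-lactamase FRET fluorescence measured.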
% is set by controls: 0 for no effect and ±100 for the full control effect.

Vitamin D3 receptor (Homo sapiens), sequence (P11473 whole entry, looked up): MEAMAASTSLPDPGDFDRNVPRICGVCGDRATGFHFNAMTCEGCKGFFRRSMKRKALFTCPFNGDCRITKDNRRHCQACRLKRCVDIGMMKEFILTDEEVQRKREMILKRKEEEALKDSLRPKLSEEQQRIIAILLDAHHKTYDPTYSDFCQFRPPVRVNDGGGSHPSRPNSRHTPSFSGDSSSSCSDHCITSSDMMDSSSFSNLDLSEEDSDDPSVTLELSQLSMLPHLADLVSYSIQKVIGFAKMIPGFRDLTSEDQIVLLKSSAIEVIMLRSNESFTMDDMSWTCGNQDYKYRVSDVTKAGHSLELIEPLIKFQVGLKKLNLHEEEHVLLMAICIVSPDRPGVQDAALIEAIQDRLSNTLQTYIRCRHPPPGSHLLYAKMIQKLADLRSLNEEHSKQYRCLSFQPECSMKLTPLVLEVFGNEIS
Peroxisome proliferator-activated receptor delta (Homo sapiens), sequence (Q03181 whole entry, looked up): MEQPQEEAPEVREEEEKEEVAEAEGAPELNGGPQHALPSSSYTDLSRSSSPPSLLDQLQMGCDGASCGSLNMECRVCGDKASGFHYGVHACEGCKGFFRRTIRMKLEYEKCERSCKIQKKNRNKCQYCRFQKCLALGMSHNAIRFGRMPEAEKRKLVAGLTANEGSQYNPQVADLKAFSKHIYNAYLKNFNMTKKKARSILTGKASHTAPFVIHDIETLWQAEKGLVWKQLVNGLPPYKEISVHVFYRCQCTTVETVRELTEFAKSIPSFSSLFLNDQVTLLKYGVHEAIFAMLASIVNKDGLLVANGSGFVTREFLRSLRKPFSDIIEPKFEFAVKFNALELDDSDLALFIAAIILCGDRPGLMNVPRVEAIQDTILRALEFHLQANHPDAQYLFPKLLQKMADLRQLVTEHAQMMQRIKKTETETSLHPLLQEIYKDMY
Peroxisome proliferator-activated receptor gamma (Homo sapiens), sequence (P37231 whole entry, looked up): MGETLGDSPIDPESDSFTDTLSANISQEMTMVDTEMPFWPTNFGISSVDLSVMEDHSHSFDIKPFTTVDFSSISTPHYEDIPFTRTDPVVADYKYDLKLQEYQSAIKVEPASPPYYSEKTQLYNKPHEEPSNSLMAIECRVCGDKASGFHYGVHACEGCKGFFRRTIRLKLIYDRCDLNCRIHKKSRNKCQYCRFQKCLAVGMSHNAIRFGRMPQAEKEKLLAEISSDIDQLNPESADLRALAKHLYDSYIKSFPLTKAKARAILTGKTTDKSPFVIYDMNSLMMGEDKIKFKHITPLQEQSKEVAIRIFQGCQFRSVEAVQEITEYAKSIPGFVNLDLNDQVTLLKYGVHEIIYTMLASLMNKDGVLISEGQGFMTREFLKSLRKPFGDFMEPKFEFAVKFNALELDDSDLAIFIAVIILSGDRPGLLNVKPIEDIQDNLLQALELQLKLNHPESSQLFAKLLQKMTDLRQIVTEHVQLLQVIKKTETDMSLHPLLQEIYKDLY
Bile acid receptor (Homo sapiens), sequence (Q96RI1 whole entry, looked up): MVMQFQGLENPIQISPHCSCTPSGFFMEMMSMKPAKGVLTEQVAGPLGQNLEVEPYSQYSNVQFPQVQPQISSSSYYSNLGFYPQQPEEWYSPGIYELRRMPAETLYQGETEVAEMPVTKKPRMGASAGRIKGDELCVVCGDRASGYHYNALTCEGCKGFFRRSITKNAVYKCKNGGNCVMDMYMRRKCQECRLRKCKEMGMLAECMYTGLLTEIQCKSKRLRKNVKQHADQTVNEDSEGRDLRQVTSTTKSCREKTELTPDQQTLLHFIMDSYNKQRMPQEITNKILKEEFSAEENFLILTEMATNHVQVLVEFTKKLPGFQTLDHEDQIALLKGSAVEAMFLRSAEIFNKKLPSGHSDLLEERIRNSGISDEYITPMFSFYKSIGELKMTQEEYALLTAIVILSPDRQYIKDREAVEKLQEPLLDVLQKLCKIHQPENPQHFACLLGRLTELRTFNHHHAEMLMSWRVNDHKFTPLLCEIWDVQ
Aryl hydrocarbon receptor (Homo sapiens), sequence (P35869 whole entry, looked up): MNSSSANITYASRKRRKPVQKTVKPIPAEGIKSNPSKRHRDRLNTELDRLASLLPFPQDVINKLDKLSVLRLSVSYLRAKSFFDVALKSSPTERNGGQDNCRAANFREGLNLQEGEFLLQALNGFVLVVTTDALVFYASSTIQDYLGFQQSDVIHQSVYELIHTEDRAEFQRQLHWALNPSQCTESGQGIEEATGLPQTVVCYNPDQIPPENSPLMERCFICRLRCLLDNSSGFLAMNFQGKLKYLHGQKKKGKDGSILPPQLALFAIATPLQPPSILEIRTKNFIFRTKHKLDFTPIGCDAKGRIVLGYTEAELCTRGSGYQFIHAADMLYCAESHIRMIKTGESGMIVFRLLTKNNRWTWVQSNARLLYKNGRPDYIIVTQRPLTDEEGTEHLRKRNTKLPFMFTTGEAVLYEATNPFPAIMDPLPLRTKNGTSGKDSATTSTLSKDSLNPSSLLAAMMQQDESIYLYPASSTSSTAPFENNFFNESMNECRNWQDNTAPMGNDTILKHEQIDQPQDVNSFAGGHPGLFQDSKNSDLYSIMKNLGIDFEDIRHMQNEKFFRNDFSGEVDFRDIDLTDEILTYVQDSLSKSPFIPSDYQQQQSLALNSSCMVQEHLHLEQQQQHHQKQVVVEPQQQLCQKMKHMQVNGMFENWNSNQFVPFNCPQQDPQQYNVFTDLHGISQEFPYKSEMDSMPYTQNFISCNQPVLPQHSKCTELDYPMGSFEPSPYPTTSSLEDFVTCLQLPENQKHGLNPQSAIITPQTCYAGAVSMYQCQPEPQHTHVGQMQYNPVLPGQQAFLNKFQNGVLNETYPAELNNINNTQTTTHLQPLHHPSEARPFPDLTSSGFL

CCCOC(=O)CCCCC(=O)OCCC
inactive: Potency [1] | Potency [2] | Potency [3] | outcome [4] | outcome [5] | Potency [6] | outcome [7] | outcome [8] | outcome [9] | outcome [10] | outcome [11] | Potency [12] | outcome [13] | outcome [14]

COc1ccc(/C=N/NC(=O)c2ccncc2)cc1OC
inactive: Potency [1] | Potency [3] | outcome [4] | Potency [15] | outcome [5] | Potency [6] | outcome [8] | outcome [10] | outcome [16] | outcome [11] | outcome [17] | Potency [12] | outcome [13]
active: Potency [2] 2660 nM

Nc1cc(S(=O)(=O)O)ccc1S(=O)(=O)O
inactive: Potency [1] | Potency [2] | Potency [3] | outcome [4] | Potency [15] | outcome [5] | outcome [7] | outcome [8] | outcome [9] | outcome [16] | outcome [11] | Potency [12] | outcome [18] | outcome [13] | outcome [14] | outcome [19]

CN(C1CCCCC1)S(=O)(=O)c1ccccc1N
inactive: Potency [1] | Potency [2] | Potency [3] | outcome [4] | Potency [15] | outcome [5] | outcome [7] | outcome [8] | outcome [9] | outcome [10] | outcome [11] | outcome [17] | Potency [12] | outcome [18] | outcome [13] | outcome [14] | outcome [19]

Cc1oc(=O)oc1CN1CCN(c2cc3c(cc2F)c(=O)c(C(=O)O)c2n3C(C)S2)CC1 (configuration not stated)
inactive: Potency [1] | Potency [2] | Potency [3] | outcome [4] | Potency [15] | outcome [5] | outcome [7] | outcome [8] | outcome [9] | outcome [10] | outcome [16] | outcome [11] | outcome [17] | Potency [12] | outcome [13] | outcome [14] | outcome [19]

CCc1nccnc1C
inactive: Potency [1] | Potency [2] | Potency [3] | outcome [4] | Potency [15] | outcome [5] | Potency [6] | outcome [8] | outcome [9] | outcome [10] | outcome [16] | outcome [17] | outcome [20] | Potency [12] | outcome [18] | outcome [13] | outcome [14]

C=CCCCCCCCCCCC
inactive: activity change, negative = cytotoxicity [1] 2.95% [at 8.47 µM] | activation [2] -0.125% [at 8.47 µM] | viability change, negative = cytotoxic [3] 0.7% [at 8.47 µM] | activation [4] -4.62% [at 7.08 µM] | ratio activity, negative = inhibition [15] 16.1% [at 5.95 µM] | activity change, negative = cytotoxicity [5] 13.8% [at 5.95 µM] | viability change, negative = cytotoxic [7] 9.33% [at 8.36 µM] | activity change, negative = cytotoxicity [8] -3.82% [at 5.95 µM] | activation [9] -0.0554% [at 5.95 µM] | activity change, negative = cytotoxicity [10] -1.9% [at 5.95 µM] | ratio activity, negative = inhibition [17] 0.24% [at 6.26 µM] | viability change, negative = cytotoxic [12] 33.3% [at 5.95 µM] | activity change, negative = cytotoxicity [13] 11.4% [at 5.95 µM] | activation [14] -2.3% [at 6.01 µM] | activity change, negative = inhibition [19] 4.12% [at 6.95 µM]

NS(=O)(=O)c1ccc(Cl)c(S(N)(=O)=O)c1
inactive: Potency [1] | Potency [2] | Potency [3] | outcome [4] | Potency [15] | outcome [5] | outcome [7] | outcome [8] | outcome [11] | Potency [12] | outcome [13] | outcome [14] | outcome [19]

CN=C(NC#N)NCCSCc1csc(N=C(N)N)n1
inactive: Potency [1] | Potency [2] | Potency [3] | outcome [4] | outcome [5] | Potency [6] | outcome [7] | outcome [8] | outcome [9] | outcome [10] | outcome [17] | Potency [12] | outcome [13] | outcome [14]
